The structures appear in SMILES notation. Activity calls are given as the source filed them. The calls were made as follows: active = hit-call score of the fitted dose curve at least 0.9, where 1 is the maximum; inactive = score below 0.9.

The experiment can be described thus: CCTE_Padilla_ZF_Score.Craniofacial: CCTE's 144 Hour Post-fertilization zebrafish Assay Score for Craniofacial Malformation, Padilla Lab (AID 2284405). As for the experimental part:
CCTE_Padilla_ZF_Phenotype_Score is a whole embryo, multiplexed assay using zebrafish ova exposed for 144 hours post fertilization on a 96-well plate.CCTE_Padilla_ZF_Score.Craniofacial is one of one assay component(s) measured or calculated from the CCTE_Padilla_ZF_Phenotype_Score assay. It is designed to make measurements of zebrafish development as detected with brightfield microscopy of developing zebrafish embryos.Data from the assay component CCTE_Padilla_ZF_Score.Craniofacial was analyzed into 1 assay endpoints. This assay endpoint, CCTE_Padilla_ZF_Score.Craniofacial, was analyzed in the positive analysis fitting direction relative to DMSO as the negative control and baseline of activity. Using a type of viability reporter, gain-of-signal activity can be used to understand changes in developmentals as they relate to the whole embryo. To generalize the intended target to other relatable targets, this assay endpoint is annotated to the zebrafish development intended target family, where the subfamily is craniofacial morphogenesis.
Zebrafish husbandry: Wild type adult zebrafish (Danio rerio; undefined outbred stock obtained from Aquatic Research Organisms, Hampton, NH, 03842) were housed in an AAALAC-approved animal facility at 28C with a 14:10 h light: dark cycle (lights on at 08:30 h). Adult fish (2-3 females per male; density = 15-20 adults per tank) were kept in one of several 9-liter (L) flow-through colony tanks (Aquaneering Inc., San Diego, CA). All adults in a colony tank were placed in a 2 L (static) breeding tank (Aquatic Habitats, Apopka, FL) one hour prior to light onset. Typically, adults from two to three colony tanks were mated on the same day. Two hours after light onset the adults were returned to the colony tank. All embryos were gathered from each breeder tank, pooled, and placed in a 28C water bath for 2 h, followed by two washes with 0.06% bleach (v/v) in 10% Hanks' Balanced Salt Solution (13.7 mM NaCl 0.54 mM KCl, 25 uM Na2HPO4, 130 uM CaCl2 100 um MgSO4 and 420 um NaHCO3,), hereafter referred to as Hanks' solution, for 5 min in order to remove any residual bacteria or fungi. Immediately following washing, the embryos were examined, and healthy embryos were separated from dead or unfertilized eggs and moved into fresh Hanks'. Chemical exposures: Zebrafish embryos were exposed in 96-well plates. Between 6- and 8-hours post fertilization (hpf), healthy embryos (with chorions) were transferred, one embryo per well, into 96 well (0.5 mL) microtiter plates (Cell Culture-Treated, Flat-Bottom Microplate 96 well [Corning Costar, Kennebunk, ME; Cat 09-761-145]) filled with 200 uL of Hanks' solution. A random number generator was used to assign the order in which the rows of embryos were plated in 96 well plates each week. After plating, the embryos were dosed with 0.8 uL of the chemical dosing solution then immediately sealed with AlumaSeal II (Excel Scientific Inc, Victorville, CA) to prevent volatilization of the chemicals, and then placed in a leakproof secondary container. These containers were placed in an incubator maintained on a 14:10 h light: dark cycle at 26C for rearing. On 5 dpf, live larvae were gently moved out of the plate with test chemicals and into a new 96 well mesh plate (Millipore Corp., Bedford, MA) with just the Hanks' solution. Once within the mesh well plate, the animals were rinsed with 400 uL of fresh Hanks' three times, and then the plates were covered with a non-adhesive material (Microseal A, BioRad, Hercules, CA), plate lid added, and then plate sides wrapped in Parafilm (PM992, Bermis Company, Neenah, WI), and returned to the incubator. […]
Take `FC(F)=C(F)C(F)(F)C(F)(F)C(F)(F)C(F)(F)C(F)(F)C(F)(F)F`: the result was inactive.

As to `O=S(=O)(O)CCC(F)(F)C(F)(F)C(F)(F)C(F)(F)C(F)(F)C(F)(F)F`, the outcome was inactive.

Turning to `OC(O)(C(F)C(O)(O)C(F)(F)F)C(F)(F)F`, the half-maximal activity concentration (AC50) is 35.5 µM (active).

Take `FC(F)(F)COC(OCC(F)(F)F)OCC(F)(F)F`: the compound was classed as inactive.

As for `OCCC(F)(F)C(F)(F)C(F)(F)C(F)(F)F`, the compound was called inactive.

On to `NCC(F)(F)C(F)(F)C(F)(F)C(F)(F)F`, for which the outcome was inactive.

As to `O=C(Cl)C(F)(F)C(F)(F)C(F)(F)C(=O)Cl`, the result was inactive.

As for `FC(F)C(F)(F)COCC1CO1` (stereo not given), the half-maximal activity concentration (AC50) is 118 µM (active).

`FC(F)(F)C(F)(F)C(F)(F)C(F)(F)C(F)(F)C(F)(F)I`: the compound was classed as inactive.

Turning to `C[Si](C)(C)C(F)(F)C(F)(F)C(F)(F)F`, the outcome was inactive.
